# Data from the supplement of paper PMC4709259.
# Where a name gives a salt, the structure may show the parent alone. ± gives the standard deviation.
# Columns and labels:
# [1] = test system: Jurkat; assay: mean cell size (FSC-A) relative to DMSO control (fraction of control); higher = larger cells; settings: 48 h
# Outline: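 Jurkat cells at 600 cells/µl were incubated for 1 h and then treated for 48h with the Enzo Screen-Well FDA Approved Drug Library v2.0 at 25µM, with DMSO at 0.9% (v/v) final. Compounds that reduced counts below 20% of controls were retested in 10-fold dilutions down to 25nM. Cell count and mean cell size, taken as forward scatter area, were measured by flow cytometry relative to solvent-only controls. Each plate carried 6-12 controls, and values are means of 3 biological replicates.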
# [2] = test system: Jurkat; assay: cell count relative to DMSO control (fraction of control); higher = more cells (less growth inhibition); settings: 48 h
Structure (SMILES),mean cell size [1],cell count [2]
COC(=O)C1=C(C)NC(C)=C(C(=O)OC(C)C)C1c1cccc2nonc12 (stereo not drawn) [Isradipine] (concentration: 25 µM),0.924 ± 0.03,1.13 ± 0.13
CN(C)CCCN1c2ccccc2CCc2ccc(Cl)cc21 [Clomipramine·HCl] (concentration: 25 µM),0.961 ± 0.035,0.4539 ± 0.0031
Cc1ccc(C(=O)c2cc(O)c(O)c([N+](=O)[O-])c2)cc1 [Tolcapone] (concentration: 25 µM),0.966 ± 0.023,0.864 ± 0.15
CNCCCN1c2ccccc2CCc2ccccc21 [Desipramine·HCl] (concentration: 25 µM),0.9721 ± 0.0012,0.721 ± 0.066
Cc1ccc(NC(=O)c2ccc(CN3CCN(C)CC3)cc2)cc1Nc1nccc(-c2cccnc2)n1 [Imatinib Mesylate] (concentration: 25 µM),0.968 ± 0.032,0.589 ± 0.07
CC(C)[C@H]1CC[C@H](C(=O)N[C@H](Cc2ccccc2)C(=O)O)CC1 [Nateglinide] (concentration: 25 µM),0.966 ± 0.063,0.883 ± 0.14
CC(C)(C)NCC(O)c1cc(O)cc(O)c1 (stereo not drawn) [Terbutaline Hemisulfate] (concentration: 25 µM),0.92 ± 0.066,0.503 ± 0.057
COc1ccccc1OCC(O)CN1CCN(CC(=O)Nc2c(C)cccc2C)CC1 (stereo not drawn) [Ranolazine·2HCl] (concentration: 25 µM),0.987 ± 0.031,0.979 ± 0.084
CC[C@@H]([C@H](C)O)n1ncn(-c2ccc(N3CCN(c4ccc(OC[C@@H]5CO[C@@](Cn6cncn6)(c6ccc(F)cc6F)C5)cc4)CC3)cc2)c1=O [Posaconazole] (concentration: 25 µM),1.02 ± 0.032,1.016 ± 0.0028
CC1(C)O[C@@H]2C[C@H]3[C@@H]4CCC5=CC(=O)C=C[C@]5(C)[C@@]4(F)[C@@H](O)C[C@]3(C)[C@]2(C(=O)CO)O1 [Triamcinolone Acetonide] (concentration: 25 µM),0.997 ± 0.039,0.789 ± 0.084
NCCCC(O)(P(=O)(O)O)P(=O)(O)O [Alendronate·Na Trihydrate] (concentration: 25 µM),0.927 ± 0.043,0.282 ± 0.11
CN(C)CCC=C1c2ccccc2COc2ccccc21 [Doxepin·HCl] (concentration: 25 µM),0.978 ± 0.049,0.988 ± 0.13
Nc1nnc(-c2cccc(Cl)c2Cl)c(N)n1 [Lamotrigine] (concentration: 25 µM),1.01 ± 0.028,0.734 ± 0.16
O=C1c2c(O)ccc(O)c2C(=O)c2c(NCCNCCO)ccc(NCCNCCO)c21 [Mitoxantrone·HCl] (concentration: 25 nM),1.43 ± 0.11,0.2 ± 0.063
C=C[C@H]1CN2CC[C@H]1C[C@H]2[C@H](O)c1ccnc2ccc(OC)cc12 [Quinine·HCl·H2O] (concentration: 25 µM),1.06 ± 0.055,0.637 ± 0.18
Cc1nnc(C(C)C)n1C1C[C@H]2CC[C@@H](C1)N2CC[C@H](NC(=O)C1CCC(F)(F)CC1)c1ccccc1 (stereo in doubt) [Maraviroc] (concentration: 25 µM),1 ± 0.044,0.668 ± 0.062
CC(=O)NO [Acetohydroxamic Acid] (concentration: 25 µM),1.02 ± 0.059,0.755 ± 0.016
Cc1ccccc1N1C(=O)c2cc(S(N)(=O)=O)c(Cl)cc2NC1C (stereo not drawn) [Metolazone] (concentration: 25 µM),0.997 ± 0.03,0.918 ± 0.095
N=C(NCCCCCCNC(=N)NC(=N)Nc1ccc(Cl)cc1)NC(=N)Nc1ccc(Cl)cc1 [Chlorhexidine Dihydrochloride] (concentration: 2.5 µM),0.986 ± 0.017,0.763 ± 0.045
O=c1[nH]cc(F)c(=O)[nH]1 [Fluorouracil (5-Fluorouracil)] (concentration: 25 µM),1.12 ± 0.037,0.379 ± 0.023
COc1ccc(O)cc1 [Mequinol] (concentration: 25 µM),1.15 ± 0.034,0.863 ± 0.063
COc1cccc2c1C(=O)c1c(O)c3c(c(O)c1C2=O)C[C@@](O)(C(=O)CO)C[C@@H]3O[C@H]1C[C@H](N)[C@H](O)[C@H](C)O1 [Doxorubicin·HCl] (concentration: 250 nM),1.47 ± 0.048,0.234 ± 0.035
Nc1nc(=O)c2c([nH]1)NCC(CNc1ccc(C(=O)N[C@@H](CCC(=O)O)C(=O)O)cc1)N2C=O (stereo partly drawn) [Leucovorin Calcium Pentahydrate] (concentration: 25 µM),0.933 ± 0.041,1.05 ± 0.035
CC(=O)S[C@@H]1CC2=CC(=O)CC[C@]2(C)[C@H]2CC[C@@]3(C)[C@@H](CC[C@@]34CCC(=O)O4)[C@H]12 [Spironolactone] (concentration: 25 µM),1.01 ± 0.062,0.455 ± 0.032
C[C@@H]1C[C@H]2[C@@H]3CCC4=CC(=O)C=C[C@]4(C)[C@@]3(Cl)[C@@H](O)C[C@]2(C)[C@@]1(OC(=O)c1ccco1)C(=O)CCl [Mometasone Furoate] (concentration: 25 µM),0.915 ± 0.037,0.47 ± 0.17

Structure (SMILES),mean cell size [1],cell count [2]
Nc1ccc(C(=O)O)c(O)c1 [4-Aminosalicylic Acid] (concentration: 25 µM),0.914 ± 0.016,0.844 ± 0.14
CCOC(=O)c1ccc(C#Cc2ccc3c(c2)C(C)(C)CCS3)nc1 [Tazarotene] (concentration: 25 µM),0.894 ± 0.021,0.698 ± 0.18
N=C(N)N/N=C/c1c(Cl)cccc1Cl [Guanabenz Acetate] (concentration: 25 µM),0.988 ± 0.044,0.34 ± 0.13
Cc1ccc(C(=O)c2ccc(CC(=O)O)n2C)cc1 [Tolmetin·Na] (concentration: 25 µM),0.964 ± 0.035,0.912 ± 0.11
CC(=O)O[C@H]1C[C@@H]2CC[C@@H]3[C@H](CC[C@@]4(C)[C@H]3C[C@H]([N+]3(C)CCCCC3)[C@@H]4OC(C)=O)[C@@]2(C)C[C@@H]1N1CCCCC1 [Vecuronium Bromide] (concentration: 25 µM),0.858 ± 0.043,0.294 ± 0.13
O=C(O)c1cc(-c2ccc(F)cc2F)ccc1O [Diflunisal] (concentration: 25 µM),0.989 ± 0.061,0.666 ± 0.13
O=C(O)C(=O)O.[NH-][C@@H]1CCCC[C@H]1[NH-].[Pt+2] [Oxaliplatin] (concentration: 25 µM),1.01 ± 0.034,0.326 ± 0.057
C[N+](C)(C)CCOC(=O)CCC(=O)OCC[N+](C)(C)C [Succinylcholine Chloride·2H2O] (concentration: 25 µM),0.943 ± 0.014,0.908 ± 0.081
NC[C@H](O)c1ccc(O)c(O)c1 [Norepinephrine Bitartrate Monohydrate] (concentration: 25 µM),0.967 ± 0.024,0.658 ± 0.17
CC(=O)N[C@@H](CS)C(=O)O [Acetylcysteine] (concentration: 25 µM),1.02 ± 0.059,0.772 ± 0.059
NC[C@H]1O[C@H](O[C@H]2[C@H](O)[C@@H](O[C@H]3O[C@H](CO)[C@@H](O)[C@H](N)[C@H]3O)[C@H](N)C[C@@H]2N)[C@H](O)[C@@H](O)[C@@H]1O [Kanamycin Sulfate] (concentration: 25 µM),0.919 ± 0.013,1.06 ± 0.08
CN(C)CC[C@@H](c1ccc(Cl)cc1)c1ccccn1 [Dexchlorpheniramine Maleate] (concentration: 25 µM),0.964 ± 0.033,0.526 ± 0.17
COc1cc(C(=O)NS(=O)(=O)c2ccccc2C)ccc1Cc1cn(C)c2ccc(NC(=O)OC3CCCC3)cc12 [Zafirlukast] (concentration: 25 µM),0.959 ± 0.06,0.381 ± 0.062
CCS(=O)(=O)CCn1c([N+](=O)[O-])cnc1C [Tinidazole] (concentration: 25 µM),0.992 ± 0.049,0.528 ± 0.018
CCN(CC)CCNC(=O)c1cc(Cl)c(N)cc1OC [Metoclopramide·HCl] (concentration: 25 µM),0.951 ± 0.018,0.758 ± 0.16
CCCc1nc(C)c2c(=O)nc(-c3cc(S(=O)(=O)N4CCN(CC)CC4)ccc3OCC)[nH]n12 [Vardenafil] (concentration: 25 µM),0.966 ± 0.021,0.646 ± 0.099
CC[C@@]1(O)C(=O)OCc2c1cc1n(c2=O)Cc2cc3c(CN(C)C)c(O)ccc3nc2-1 [Topotecan·HCl] (concentration: 25 nM),1.31 ± 0.064,0.199 ± 0.016
CC[C@H]1OC(=O)[C@H](C)[C@@H](O[C@H]2C[C@@](C)(OC)[C@@H](O)[C@H](C)O2)[C@H](C)[C@@H](O[C@@H]2O[C@H](C)C[C@H](N(C)C)[C@H]2O)[C@](C)(O)C[C@@H](C)CN(C)[C@H](C)[C@@H](O)[C@]1(C)O [Azithromycin] (concentration: 25 µM),0.948 ± 0.027,0.628 ± 0.078
CN1CCN(C2=Nc3ccccc3Oc3ccc(Cl)cc32)CC1 [Loxapine Succinate] (concentration: 25 µM),0.908 ± 0.024,1.16 ± 0.1
Cc1cccc(Nc2ccncc2S(=O)(=O)NC(=O)NC(C)C)c1 [Torsemide] (concentration: 25 µM),1.01 ± 0.052,0.866 ± 0.042
COC(=O)[C@@H]1CC2=CC(=O)CC[C@]2(C)[C@@]23O[C@@H]2C[C@@]2(C)[C@@H](CC[C@@]24CCC(=O)O4)[C@H]13 [Eplerenone] (concentration: 25 µM),1.19 ± 0.035,0.521 ± 0.06
CC(=O)N(O)CCCCCNC(=O)CCC(=O)N(O)CCCCCNC(=O)CCC(=O)N(O)CCCCCN [Deferoxamine Mesylate] (concentration: 25 µM),1.09 ± 0.053,0.496 ± 0.062
Cc1c(O)cccc1C(=O)N[C@@H](CSc1ccccc1)[C@H](O)CN1C[C@H]2CCCC[C@H]2C[C@H]1C(=O)NC(C)(C)C [Nelfinavir Mesylate] (concentration: 2.5 µM),1.03 ± 0.015,0.779 ± 0.084
C[C@@H]1NC(=O)[C@@H](N)CNC(=O)[C@H](C2CCNC(=N)N2)NC(=O)/C(=C/NC(N)=O)NC(=O)[C@H](CNC(=O)CC(N)CCCN)NC1=O.N=C1NCC[C@H]([C@@H]2NC(=O)/C(=C/NC(N)=O)NC(=O)[C@H](CNC(=O)C[C@@H](N)CCCN)NC(=O)[C@H](CO)NC(=O)[C@@H](N)CNC2=O)N1 [Capreomycin Sulfate] (concentration: 25 µM),0.97 ± 0.044,0.544 ± 0.14
